Source: PubChem BioAssay (NCI)
This is part of a sample that, as a whole, favours compounds with a hit. Of some 79,000 tested, about 15% had one in any assay. Unmarked numbers belong to inactive results. The source made the active and inactive calls. No stated cut-off is given here; in the data, active means growth inhibition above about 70%; inactive means the rest.

Tests used:
[1] = NCI Yeast Anticancer Drug Screen. Data for the rad50 strain (AID 155);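 further: 0% = growth of vehicle-only cultures of the same strain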; conditions: S. cerevisiae rad50 strain growth inhibition, active compounds read high
In short: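 Readout: growth inhibition relative to vehicle-treated cultures. Compound exposure was carried out in a genetically defined yeast strain deficient in DNA damage repair.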

[2] = NCI Yeast Anticancer Drug Screen. Data for the mec2-1 strain (AID 157); conditions: S. cerevisiae mec2-1 strain, active compounds read high
In short: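 Test agents were screened against the mec2-1 yeast strain, with defined DNA repair or cell cycle alteration. Growth was scored as inhibition against vehicle-only controls.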

[3] = NCI Yeast Anticancer Drug Screen. Data for the sgs1 mgt1 strain (AID 161);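 further: 0% = growth of cultures given vehicle only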; conditions: S. cerevisiae sgs1 mgt1 strain, active compounds read high
In short: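 Mutant yeast exposed to compound; growth scored against vehicle-only wells.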

[4] = NCI Yeast Anticancer Drug Screen. Data for the cln2 rad14 strain (AID 165);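 further: 0% = growth equal to vehicle treated cultures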; conditions: S. cerevisiae cln2 rad14 strain, active compounds read high
In short: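 Growth of compound-exposed yeast (cln2 rad14 genotype) measured and expressed as inhibition relative to vehicle.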

[5] = NCI Yeast Anticancer Drug Screen. Data for the bub3 strain (AID 167); conditions: S. cerevisiae bub3 mutant strain, active compounds read high
In short: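 Readout: yeast growth inhibition, expressed relative to vehicle-only wells. The test organism is a mutant strain from a panel with lesions in DNA repair or checkpoint genes.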

[6] = NCI Yeast Anticancer Drug Screen. Data for the mlh1 rad18 strain (AID 175); conditions: S. cerevisiae mlh1 rad18 strain growth inhibition, active compounds read high
In short: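 In this whole-cell yeast screen, a strain with altered DNA damage repair is challenged with compound, and its growth is measured against matched vehicle-treated controls.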

[7] = at 5.0 µM (retest, dose inferred, filed as 0.5)
[8] = at 50.0 µM (retest, dose inferred, filed as 5.0)

| Structure (SMILES) | growth inhibition [1, 7] | growth inhibition [1, 8] | growth inhibition ([1]; at 50.0 µM) | growth inhibition [2, 7] | growth inhibition [2, 8] | growth inhibition ([2]; at 50.0 µM) | growth inhibition [3, 7] | growth inhibition [3, 8] | growth inhibition ([3]; at 50.0 µM) | growth inhibition [4, 7] | growth inhibition [4, 8] | growth inhibition ([4]; at 50.0 µM) | growth inhibition [5, 7] | growth inhibition [5, 8] | growth inhibition ([5]; at 50.0 µM) | growth inhibition [6, 7] | growth inhibition [6, 8] | growth inhibition ([6]; at 50.0 µM) |
| --- | --- | --- | --- | --- | --- | --- | --- | --- | --- | --- | --- | --- | --- | --- | --- | --- | --- | --- |
| Cc1cc(Cc2ccccc2)ccc1O | 0% | 66% | 51.2% | -6% | 39% | 96.4% (active) | -1% | 50% | 55.8% | -5% | 15% | 57.5% | -11% | 47% | 81% (active) | 8% | 60% | 41% |
| O=C1C=C(O)c2cc(Br)ccc2C1=O.[Ag] | 99% (active) | 99% (active) | 99.6% (active) | 100% (active) | 99% (active) | 99.5% (active) | 100% (active) | 99% (active) | 99.7% (active) | 99% (active) | 99% (active) | 99.5% (active) | 100% (active) | 99% (active) | 99.7% (active) | 99% (active) | 99% (active) | 99.1% (active) |
| Cc1cc(N(CCOS(C)(=O)=O)CCOS(C)(=O)=O)ccc1C=Nc1ccc(-c2csc(-c3ccc(Br)cc3)n2)cc1 | 49% | 91% (active) | 95.5% (active) | 47% | 95% (active) | 94.2% (active) | 48% | 95% (active) | 81.9% (active) | 37% | 88% (active) | 89.5% (active) | 11% | 85% (active) | 76.9% (active) | 88% (active) | 96% (active) | 96.7% (active) |
| c1ccc2nc3[nH]c4ccccc4c3cc2c1 | 24% | 87% (active) | 85.2% (active) | 18% | 52% | 53.6% | 14% | 40% | 50.8% | 22% | 39% | 44.8% | 18% | 46% | 50.6% | 18% | 45% | 69.2% |
| Cc1ccc(C(CN(C)C)C(=O)c2ccccc2)cc1C (stereo not given) | -4% | 97% (active) | 4.8% | -2% | 97% (active) | 3.35% | -4% | 93% (active) | 36.3% | -3% | 42% | -23.6% | -2% | 97% (active) | 69.4% | -6% | 98% (active) | 27.4% |
| O=C1OC2(CCCCC2)OC(=O)C1=Cc1ccc([N+](=O)[O-])s1 | 9% | 99% (active) | 56.1% | 6% | 100% (active) | 27.4% | 9% | 99% (active) | 99.8% (active) | 4% | 61% | 10% | 0% | 99% (active) | 22.6% | 14% | 99% (active) | 30.7% |
| CCCOC1=C(Cl)C(=O)c2cccc([N+](=O)[O-])c2C1=O | 94% (active) | 98% (active) | 99.5% (active) | 97% (active) | 99% (active) | 99.5% (active) | 81% (active) | 99% (active) | 99.4% (active) | 20% | 99% (active) | 99% (active) | 97% (active) | 99% (active) | 99.5% (active) | 93% (active) | 98% (active) | 99.1% (active) |
| COc1ccc(/C=C/c2cc(OC)c(OC)c(OC)c2)cc1O[Si](C)(C)C(C)(C)C | 1% | -9% | -2.65% | 0% | -3% | -1.75% | -1% | -5% | 13.6% | 1% | -4% | 53.2% | -1% | -7% | -37.5% | 1% | -6% | -4.45% |
| CC(=O)N/N=C/c1ccc([N+](=O)[O-])o1 | 13% | 34% | 70.2% (active) | 2% | 22% | 43.1% | 12% | 50% | 81.8% (active) | 5% | 13% | 35.5% | 5% | 22% | 58.5% | 17% | 61% | 84.8% (active) |
| CC(=O)Nc1ccc2c(c1)Cc1cccc(F)c1-2 | 11% | 14% | 70.3% (active) | 6% | 5% | 17.7% | 14% | 3% | 22.4% | 29% | 7% | 9.1% | 17% | 8% | 61.9% | -2% | 1% | 32.1% |
| CCOC(=O)OC(=S)N(C1CCCCC1)C1CCCCC1 | 4% | 58% | 50.5% | 0% | 90% (active) | 16.6% | 5% | 76% (active) | 50.8% | 5% | 58% | 41.4% | -1% | 77% (active) | 61.9% | 1% | 85% (active) | 60.8% |
| S=C1NC2=C(CSC/C2=C\c2cccc(Br)c2)C(c2cccc(Br)c2)N1 (stereo not given) | 9% | 98% (active) | 92.7% (active) | 1% | 98% (active) | 94.3% (active) | -1% | 98% (active) | 95.7% (active) | -8% | 96% (active) | 90% (active) | -15% | 98% (active) | 93.8% (active) | 5% | 98% (active) | 93.8% (active) |
| CC(C)C1=CC2=CCC3C(C)(C(=O)O)CCCC3(C)C2CC1 (stereo not given) (tested in a mixture with another compound) | -8% | 80% (active) | 75.5% (active) | -16% | 96% (active) | 75.7% (active) | -13% | 88% (active) | 75.5% (active) | -17% | 85% (active) | 88.5% (active) | -14% | 88% (active) | 89.5% (active) | -3% | 92% (active) | 88.8% (active) |
| Nc1ccc(-c2nc3ccccc3s2)cc1 | 21% | 96% (active) | 89.8% (active) | 2% | 100% (active) | 91.8% (active) | -3% | 99% (active) | 88.4% (active) | 8% | 85% (active) | 87.6% (active) | -2% | 99% (active) | 86.2% (active) | 10% | 98% (active) | 84.6% (active) |
| S=C(N/N=C1/CCCC/C1=N/NC(=S)N1CCOCC1)N1CCOCC1 | 38% | 96% (active) | 90.1% (active) | 33% | 99% (active) | 93.7% (active) | 40% | 99% (active) | 91.4% (active) | 32% | 98% (active) | 91.2% (active) | 51% | 99% (active) | 91% (active) | 41% | 97% (active) | 91.2% (active) |
| CC(=O)C(=C(I)I)c1ccccc1 | -20% | 71% (active) | 51.6% | -21% | 89% (active) | 55% | -27% | 93% (active) | 73.7% (active) | 8% | 34% | 30.8% | -34% | 83% (active) | 33.4% | -28% | 80% (active) | 24.2% |
| O=C(CC(=O)c1ccccc1)CC(=O)c1cccc(Cl)c1 | -1% | 87% (active) | 81.1% (active) | 5% | 89% (active) | 65% | -1% | 87% (active) | 76.2% (active) | -9% | 77% (active) | 18.4% | 8% | 94% (active) | 78.5% (active) | 4% | 93% (active) | 85.2% (active) |
| O=S(=O)(Nc1ccc2c3c(cccc13)C=C2)c1ccccc1 | -1% | 98% (active) | 64.5% | -4% | 94% (active) | 75.2% (active) | -7% | 97% (active) | 79.8% (active) | -9% | 96% (active) | 61.3% | -1% | 98% (active) | 63.4% | -2% | 97% (active) | 92.3% (active) |
| CCOC(=O)C(F)C(Br)C(=O)OCC (stereo not given) | 22% | 98% (active) | 90.5% (active) | 28% | 99% (active) | 91.8% (active) | 100% (active) | 100% (active) | 91.5% (active) | 98% (active) | 98% (active) | 89.8% (active) | 99% (active) | 100% (active) | 90.7% (active) | 49% | 98% (active) | 90% (active) |
| O=C(O)CSC(=S)N1CCCC1 | -4% | 5% | 46% | 2% | 3% | -5.3% | -4% | 4% | -14.5% | 2% | 2% | -40.7% | 2% | -3% | -5.6% | -4% | 8% | -15.8% |
| C(=C\N1CCCCC1)/c1nnnn1-c1ccccc1 | -23% | 6% | 34.5% | -18% | -21% | 54.1% | -31% | -18% | 71.9% (active) | -17% | -22% | 11.8% | -29% | -31% | 54.6% | -4% | 1% | 72.7% (active) |
| CCOc1ccc(N=Nc2ccccc2)cc1 | -11% | -58% | 1.8% | -25% | -35% | 37.1% | -8% | -39% | -19.8% | 0% | -27% | 38% | -13% | -39% | -12.6% | -9% | -49% | -11.9% |
| O=[N+]([O-])c1cccc(S(=O)(=O)Cl)c1 | -1% | 10% | -15.3% | 2% | 3% | 14.9% | 1% | 6% | 14.2% | -3% | 0% | 43.9% | -2% | 4% | 59.5% | -1% | 2% | 33.5% |
| CCN(CC)CCCNc1cc(C)nc2c1ccc1c2ccc2c(NCCCN(CC)CC)cc(C)nc21 | -4% | 92% (active) | 61.9% | -2% | 75% (active) | 97.8% (active) | -1% | 78% (active) | 65.8% | -7% | 82% (active) | 73.7% (active) | -4% | 97% (active) | 96.7% (active) | -4% | 81% (active) | 94.2% (active) |
| NNC(=S)N/N=C(\CC1OC(=O)c2ccccc21)c1ccccc1O (stereo not given) | 6% | -3% | 80.1% (active) | -12% | -17% | 60.2% | 22% | 7% | 56.1% | 11% | 4% | 32% | -9% | 13% | 58.1% | -43% | -27% | 84.2% (active) |
